From PubChem BioAssay (NCI)
Compounds without any hit were thinned out: in the full panel of roughly 83,000, 20% have a hit.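 A percent growth of 40 corresponds to 60% growth inhibition; 0 means no net growth; -100 means all cells died. Active threshold: below 10.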 Activity calls are given as the source filed them.

Columns and labels:
Assay in all cases: NCI-60 one-dose screen, 48 h (100 = growth as untreated, 0 = no growth, -100 = all killed)
[1] = tested on: RPMI-8226 leukemia; details: 10 µM unless noted
[2] = tested on: OVCAR-8 ovarian; details: 10 µM unless noted
[3] = tested on: OVCAR-5 ovarian; details: 10 µM unless noted
[4] = tested on: OVCAR-4 ovarian; details: 10 µM unless noted
[5] = tested on: SK-OV-3 ovarian; details: 10 µM unless noted
[6] = tested on: IGROV1 ovarian; details: 10 µM unless noted
[7] = tested on: OVCAR-3 ovarian; details: 10 µM unless noted
[8] = tested on: HS 578T breast; details: 10 µM unless noted
[9] = tested on: NCI/ADR-RES ovarian; details: 10 µM unless noted
[10] = tested on: T-47D breast; details: 10 µM unless noted
[11] = tested on: BT-549 breast; details: 10 µM unless noted
[12] = tested on: MDA-MB-435 melanoma; details: 10 µM unless noted
[13] = tested on: SW-620 colon; details: 10 µM unless noted
[14] = tested on: MCF7 breast; details: 10 µM
[15] = tested on: HCT-116 colon; details: 10 µM unless noted
[16] = tested on: HCC-2998 colon; details: 10 µM unless noted
[17] = tested on: KM12 colon; details: 10 µM unless noted

Measured: growth

COc1ccc(Cn2c(Br)c3c(c2Br)-c2nc(N)sc2CC3)cc1
active: [7] 7.35% | [12] -40.6%
inactive: [1] 27.3% | [2] 41% | [3] 91.4% | [4] 47.8% | [5] 24% | [6] 34.7% | [8] 34.1% | [9] 18.5% | [10] 50.4% | [11] 51.4% | [13] 16% | [14] 17.7% | [15] 17.8% | [16] 66.9% | [17] 29.6%

COc1ccc(C2C3=C(COC3=O)N(CCO)c3cc4c(cc32)CCC4)cc1 (stereo unspecified)
active: [7] 0.832% | [12] 0.306%
inactive: [1] 86.8% | [2] 58.4% | [3] 96.2% | [4] 75.9% | [5] 57.3% | [6] 51.8% | [8] 69.7% | [9] 65.3% | [10] 31.5% | [11] 38.4% | [13] 31.5% | [15] 33.5% | [16] 61.1% | [17] 21.2%

Cc1ccc2cc3c(N)c4c(C)ccc(C)c4nc3nc2c1
inactive: [1] 34.3% | [2] 34.2% | [3] 89.5% | [4] 72.9% | [5] 93.3% | [6] 75.8% | [7] 81.3% | [8] 70% | [9] 72.7% | [11] 53.9% | [13] 11.1% | [14] 37.9% | [16] 62% | [17] 69.6%
active: [10] 6.15% | [12] -70.3%

CCCCCCn1c(=N)n(CC(O)COc2cccc(C)c2)c2ccccc21 (stereo unspecified)
active: [1] -24.8% | [2] -67.1% | [3] -7.84% | [4] -31.9% | [6] -58.1% | [8] -5.09% | [9] -2.54% | [12] -77.3% | [13] -65.9% | [14] -51.6% | [15] -33.8% | [16] -87.1% | [17] -43.8%
inactive: [5] 37.3% | [7] 23.3% | [10] 52.6% | [11] 36.6%

COc1ccc(-c2cn[nH]c2-c2ccc(OC)c(O)c2)cc1
inactive: [1] 77.5% | [2] 88.4% | [3] 99.1% | [4] 90.2% | [5] 86.8% | [6] 77.2% | [7] 81.1% | [8] 75.9% | [9] 49.2% | [10] 73.6% | [11] 74.1% | [13] 38% | [14] 35.4% | [15] 61.4% | [16] 85.8% | [17] 44.8%
active: [12] 3.35%

COc1cc(C2C(C#N)=C(N)OC3=C2C(=O)c2ccccc2C3=O)cc(OC)c1O (stereo unspecified)
inactive: [1] 17.1% | [2] 33.7% | [3] 65.5% | [4] 81.9% | [5] 48.2% | [6] 62.1% | [9] 66.5% | [10] 88.4% | [11] 57.7% | [13] 13.4% | [14] 20% | [16] 45% | [17] 14%
active: [7] 1.44% | [8] 6.8% | [12] -31%

COc1ccc(-c2nocc2-c2cccs2)cc1
inactive: [1] 124% | [2] 110% | [3] 88.9% | [4] 99% | [5] 105% | [6] 102% | [7] 108% | [8] 91.1% | [9] 110% | [10] 75.7% | [11] 105% | [12] 101% | [13] 99.4% | [14] 97.3% | [16] 118% | [17] 104%

COc1cccc(C(=O)NC(c2ccc(C)cc2)c2cc(Cl)c3cccnc3c2O)c1 (stereo unspecified)
active: [2] 1.23% | [6] -5.14% | [9] 6.12% | [10] 6.13% | [16] 7.35%
inactive: [1] 15.5% | [3] 38.6% | [4] 24.9% | [5] 16.2% | [7] 30% | [8] 34.5% | [11] 12.3% | [12] 19.4% | [13] 14.1% | [14] 17.9% | [15] 19.2% | [17] 20.7%

COc1ccc(/C=C/C(=O)c2c(C)nc3ccccc3c2/C=C/c2ccccc2)c(OC)c1
inactive: [1] 66.1% | [2] 76.1% | [3] 88.2% | [4] 66.5% | [5] 94.3% | [6] 47.5% | [7] 84.8% | [8] 82.3% | [9] 85.9% | [10] 55% | [11] 89.2% | [12] 88.9% | [13] 80.5% | [14] 62.6% | [15] 51.5% | [16] 92.1% | [17] 87.4%

Nc1ccccc1-c1ccc(-c2ccc(Cl)cc2)c2c1[nH]c1ccccc12
inactive: [1] 42.1% | [2] 77% | [3] 91.2% | [4] 92.5% | [5] 106% | [6] 62.3% | [7] 79% | [8] 82.4% | [9] 77.2% | [10] 60.4% | [11] 85.4% | [12] 91.2% | [13] 78.2% | [14] 68.7% | [15] 52.8% | [16] 86.1% | [17] 66.6%

NC1C(N)C(N)C1N (stereo unspecified)
inactive: [1] 93.3% | [2] 100% | [3] 95.7% | [4] 105% | [5] 92.5% | [6] 99.6% | [7] 111% | [8] 112% | [9] 99.6% | [10] 102% | [11] 107% | [12] 122% | [13] 106% | [15] 103% | [16] 99.9% | [17] 119%

CCN1CCN(C(=S)SCC(=O)Nc2nc3ccc(C)cc3s2)CC1
inactive: [1] 94.7% | [2] 91.9% | [3] 95.3% | [4] 86.2% | [5] 102% | [6] 72% | [7] 106% | [8] 112% | [9] 103% | [10] 87.8% | [11] 108% | [12] 116% | [13] 109% | [14] 105% | [15] 94.7% | [17] 108%

COc1cc(NC(=O)CCSc2nc3ccccc3c(=O)n2CCc2ccccn2)cc(OC)c1OC
inactive: [1] 79% | [2] 79.1% | [3] 89.4% | [4] 46.6% | [5] 78.9% | [6] 99.8% | [7] 110% | [8] 89.2% | [9] 89.4% | [10] 69.7% | [11] 73.4% | [12] 101% | [13] 101% | [14] 62.4% | [15] 85.5% | [16] 97.5% | [17] 99.8%

COc1ccc(OC)c(NC(=O)/C(C#N)=C/c2ccco2)c1
inactive: [1] 93.7% | [2] 102% | [3] 115% | [4] 77% | [5] 88.2% | [6] 92.7% | [7] 110% | [8] 108% | [9] 103% | [10] 57.5% | [11] 84.5% | [12] 98.8% | [13] 106% | [14] 47.9% | [15] 95.1% | [17] 95.5%

COc1cc(C2C3=C(COC3=O)N(CCO)c3cc4c(cc32)CCC4)cc(OC)c1O (stereo unspecified)
inactive: [1] 32.2% | [2] 22.6% | [3] 56.6% | [4] 38.2% | [5] 37.7% | [6] 17.5% | [8] 32% | [9] 52.8% | [10] 46.4% | [13] 12.1%
active: [7] -35.5% | [11] -7.32% | [12] -26.8% | [15] 8.94% | [16] -22.4% | [17] -20.6%

O=c1nc2sc3nc4ccccc4cc3cc-2s1
inactive: [1] 128% | [2] 112% | [3] 120% | [4] 115% | [5] 108% | [6] 127% | [7] 140% | [8] 79.9% | [9] 103% | [10] 119% | [11] 112% | [12] 117% | [13] 107% | [14] 98.1% | [16] 106% | [17] 129%

COc1ccc(/C=C2\CCC/C(=C\c3ccc(OC)c(OC)c3)C2=O)cc1OC
inactive: [3] 41% | [5] 29.7% | [7] 13.8% | [8] 41.2% | [9] 11% | [10] 19.3% | [11] 13%
active: [1] -4.53% | [2] 2.04% | [4] -0.91% | [6] 4.96% | [12] -8.1% | [13] -21.7% | [15] -68.3% | [16] -30.1% | [17] -75.2%

Cn1cc([C@@H]2Nc3ccc4[nH]ncc4c3[C@H]3[C@H]4CCC(C4)[C@H]32)c(C(F)(F)F)n1
active: [12] -1.69%
inactive: [1] 46.6% | [2] 62.5% | [3] 79.4% | [4] 77.4% | [5] 77.4% | [6] 56.7% | [7] 34.7% | [8] 34% | [9] 31.3% | [10] 52.6% | [11] 54.6% | [13] 23.5% | [14] 25% | [15] 27.6% | [16] 82.8% | [17] 36.5%
